Bioassay records as filed in PubChem BioAssay.
Only a selection was taken, and hits are over-represented in it overall.
Pf Dd2 growth – Plasmodium falciparum Dd2 growth inhibition; P. falciparum Dd2 growth, SYBR Green, 72 h; hit rate 4.3% among 120,000; Potency, µM (series often up to 28.9 µM), actives largely listed as inhibitors; active means well fitted inhibition curve with a large enough effect; further: nearly all actives have a fitted effect of over 65% in size
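Readout: SYBR Green fluorescence, 485 nm excitation, 535 nm emission, after ~16 h lysis at 37C. Before that, Dd2-infected red cells (2.5% hematocrit) grew 72 h with compound, 29 uM top final concentration.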
Each line names hits and unclear results; the compound was inactive in the other large screens.

Cc1cc2cc(-c3c(C)noc3C)nc(N3CCCC3)c2o1	none
COc1cccc(CN2Cc3c(CN(C)Cc4ccccc4)nnn3CCC2=O)c1	Pf Dd2 growth 10µM
O=C1CCCN1CCN1CCOc2c(O)cc(-c3csc4ccccc34)cc2C1	Pf Dd2 growth 11.2µM
O=C(NCCc1cccc(F)c1)C1CCCN(C2CCN(C(=O)C3CC3)CC2)C1 (centres undefined)	none
CN1CCN(C)c2cnc(-c3cnn(Cc4ccccc4)c3)cc2C1	none
Cc1ccc(CN2COc3ccc4c(C)cc(=O)oc4c3C2)cc1	Pf Dd2 growth 3.98µM
COc1cc(CN2CCC(CO)(CN3CCCC3)CC2)ccc1F	Pf Dd2 growth 7.9µM
O=C(CC1=CCCCC1)N1CCc2nn(CC3CC3)c(=O)n2CC1	none
Cc1nc(N2CCC(NC(=O)COc3ccccc3)CC2)cc(C(F)(F)F)n1	none
CS(=O)(=O)c1ncc(N(Cc2ccco2)Cc2ccco2)c(C(=O)Nc2ccccc2Br)n1	none
N#Cc1ccccc1CN1CCCCCCNC(=O)[C@@H]2C[C@@H](C(=O)N3CCc4ccccc4C3)C[C@@H]21	Pf Dd2 growth 3.16µM
COc1ccc(CCC(=O)N2CCC[C@H]2c2nc(-c3ccccc3Cl)no2)cc1	none
C[C@]1(CO)[C@H]2Cc3sc(NC(=O)c4ccc(F)cc4)nc3[C@@H](CC(=O)N3CCOCC3)[C@]2(C)CC[C@H]1O	Pf Dd2 growth 10µM
Fc1ccc(OC2CNC2)c(F)c1	none
COc1ccc(C(=O)N2CCC(C(NC(=O)c3ccccc3C)C(=O)NCC(C)C)CC2)cc1 (centres undefined)	none
CCOC(=O)c1cnc2ccc(OC)cc2c1Nc1cccc(C(C)=O)c1	none
CN1c2cc(C(=O)Nc3cccc(F)c3)ccc2C(=O)N2CCCCC21 (centres undefined)	none
Clc1ccccc1C1(c2ccnc(NCc3ccncc3)n2)CCNCC1	none
COc1cc(-c2nc(-c3cccc(Cl)c3)c(-c3ccccc3)[nH]2)cc(OC)c1OC	Pf Dd2 growth 10µM
COc1ccc(CN[C@H]2C[C@@H](Cc3cc(CN4CCOCC4)on3)C2(C)C)cc1	none
O=C(Nc1cccnc1)N1CC2ON=C(C(=O)N3CCOCC3)C2C1 (centres undefined)	none
Cc1[nH]c2ccccc2c1SCCNC(=O)c1ccc(F)cc1	none
CCCOc1cccc(C2c3c(oc4ccc(F)cc4c3=O)C(=O)N2CCCN2CCOCC2)c1 (centres undefined)	Pf Dd2 growth 6.3µM
COc1ccc(CN2Cc3[nH]cnc3C[C@H]2C(=O)NCc2ccc(Cl)cc2)c2ccccc12	none
O=C1NCc2ccccc2CC12CCCN(Cc1ccccc1Cl)C2 (centres undefined)	none
COCCn1ncc(N2CCCC(CC(=O)NCCc3ccccc3)C2)cc1=O (centres undefined)	none
Cc1cnc(C(=O)NC2C[C@H]3CC[C@@H](C2)N3C(=O)CC(C)C)cn1 (some centres undefined)	none
COCCN1CCN(C[C@@H]2C=C(C)[C@H](Cc3nnc(COc4ccc(F)cc4)o3)C[C@H]2C(C)C)CC1	Pf Dd2 growth 5µM
CCCOC(=O)N1CCC2(CC1)CC(c1ccccc1)C(=O)N(C)C2 (centres undefined)	none
O[C@@H]1C[C@@H](c2nc(-c3ccc4c(c3)OCO4)no2)N(Cc2ccccc2)C1	none
COc1ccc(CCC(=O)N2CC[C@@H]3COCCN(Cc4ccncc4)[C@@H]3C2)cc1	none
C[C@H](O)c1onc(-c2ccccc2)c1C(=O)N1CCN(C)CC1	none
CCOc1ccc2c(n1)CCN(C(=O)Cc1ccc(F)cc1)C2	none
C=CCN1CCN(C(=O)CCC[C@@H]2[C@H]3CCCN4CCC[C@@H](CN2Cc2ccccc2)[C@@H]34)CC1	none
CCN(CC)CCN(C(=O)c1ccco1)c1nc2ccc(Cl)cc2s1	none
CC[C@H]1CN(C(=O)C2CC2)CC[C@H]1CC(=O)NC1CC1	none
Cc1cccc(Nc2nnc(-c3ccc(C)c(S(=O)(=O)N4CCCCC4)c3)c3ccccc23)c1	none
Cc1ccccc1NC(=O)CSc1nc2ccc(NC(=O)c3ccccc3)cc2s1	none
CN1C(=O)CS(=O)(=O)C12CCN(C(=O)COc1ccc(F)cc1)CC2	none
CN1CCN(c2ccc3ncc(Nc4ccccc4F)n3n2)CC1	none
COc1ccc(C(=O)Nc2ccc(-c3noc([C@@H]4CCCN4Cc4ccccc4C)n3)cn2)cc1	none
COc1ccccc1CN1COc2ccc3c(C)cc(=O)oc3c2C1	Pf Dd2 growth 7.08µM
O=C(Cn1ncc2c3ccccc3n(Cc3ccc(F)cc3)c2c1=O)NCCCN1CCCCC1	Pf Dd2 growth 5µM
COc1ccccc1N1CCN(C(=O)c2cc3c(s2)-c2ccccc2OC3)CC1	none
O=C(C[C@H]1NC(=O)c2ccccc2NC1=O)Nc1ccccc1Cl	none
COCc1ccc(C(=O)N2CCN(CCO)CC(O)C2)cc1 (centres undefined)	none
COc1cc(Cl)c(C)cc1Nc1c2c(nc3ccccc13)CCC2	Pf Dd2 growth 8.9µM
CS(=O)(=O)N1CCCC(C(=O)NCCCN2CCCc3ccccc32)CCNC(=O)CC1 (centres undefined)	none
O=C(CCC1N=C2c3ccccc3N=C(SCC(=O)NCCc3ccccc3)N2C1=O)NCc1ccc(F)cc1 (centres undefined)	none
O=C1CCN(S(=O)(=O)c2ccc3c(c2)OCCO3)CCCC(CO)CCN1 (centres undefined)	none
CN(C(=O)CSc1nc2ccc(NC(=O)c3cccc(F)c3)cc2s1)c1ccccc1	none
COC1CCOC2(CCN(C(=O)COc3ccccc3)CC2)C1 (centres undefined)	none
CN1CCN(Cc2cnn(-c3cccc(Cl)c3)c2)CC1CCO (centres undefined)	Pf Dd2 growth 14.1µM
COc1cc(NC(=O)c2cc3c(s2)-c2ccccc2OC3)cc(OC)c1OC	Pf Dd2 growth 5.62µM
CCOc1ccc2c(c1)c(=O)c(S(=O)(=O)c1ccc(CC)cc1)cn2Cc1cccc(Cl)c1	Pf Dd2 growth 10µM
NC(=O)CO[C@@H]1CO[C@H]2[C@@H]1OC[C@@H]2NS(=O)(=O)c1cccs1	none
O=C(Cn1cc(S(=O)(=O)Cc2ccccc2Cl)c2ccccc21)NCc1ccccc1Cl	none
COc1ccccc1Cc1nc(-c2nnn3c2COC(c2ccc(C)cc2)C3)no1 (centres undefined)	Pf Dd2 growth 7.9µM
CCc1noc(-c2ccn3c(CNC(=O)CCc4cccc(OC)c4)nnc3c2)n1	none
CS(=O)(=O)c1ncc(Cl)c(C(=O)N(Cc2ccc(Cl)cc2)Cc2ccco2)n1	none
Cc1nc2c(c(-c3ccc(O)cc3)n1)CN(CC1CC1)CC2	none
O=C1NC(=NC2CCCCC2)C2(CCN(CC3CC3)CC2)N1c1cccnc1	none
CCC(=O)NCCC1CCN(C(=O)Nc2ccc(C)c(F)c2)CC1	none
Cn1nccc1C(=O)N1CC(c2ncc3c(-c4ccccc4)nccn23)C1	none
COc1ccc(Nc2nc3c(S(=O)(=O)c4ccccc4)nnn3c3ccc(Cl)cc23)cc1OC	none
CCOC(=O)c1c(C)[nH]c(C)c1S(=O)(=O)N1CCC(C(=O)N2CCN(c3cccc(C)c3C)CC2)CC1	none
CNC(=O)[C@@H]1CN(C(=O)Cc2ccsc2)C[C@H]1c1n[nH]c(C)n1	none
COc1ccc(OCc2nc3c(n2Cc2ccccc2)C(=O)N(CC2CC2)CCN3)cc1OC	none
